Experimental data from PubChem BioAssay (NCATS).
Inconclusive results are not listed. A call without a number means that no potency is given here. Calls of active or inactive are those of the source. Unless noted, the call rests on the fitted dose curve; in most records, active means well fitted curve in the direction sought with a large enough effect; inconclusive means small, poorly fitted or top-dose-only effect, or another doubt; inactive means no such curve, though single readings can be large; an effect the other way counts as inactive or inconclusive.

Columns and labels:
[1] = biological target: Aldehyde dehydrogenase, mitochondrial (Homo sapiens) (UniProt P05091); assay: qHTS for Inhibitors of the Aldehyde Dehydrogenase Family (ALDH2) Confirmatory screens (AID 2061303; active means well fitted inhibition curve with a large enough effect; title and protocol of this record describe different tests; further: nearly all actives have a fitted effect of over 45% in size; further: potency means the concentration at half of the fitted maximal effect)
[2] = biological target: Aldehyde dehydrogenase, mitochondrial (Homo sapiens) (UniProt P05091); assay: qHTS for Inhibitors of the Aldehyde Dehydrogenase Family (ALDH2) Primary screen (AID 2061308); further: nearly all actives have a fitted effect of over 55% in size
[3] = biological target: Retinaldehyde dehydrogenase 3 (Homo sapiens) (UniProt P47895); assay: qHTS for Inhibitors of the Aldehyde Dehydrogenase Family (ALDH1A3) Primary screen (AID 2061315)
[4] = biological target: Aldehyde dehydrogenase 1A1 (Homo sapiens) (UniProt P00352); assay: qHTS for Inhibitors of the Aldehyde Dehydrogenase Family (ALDH1A1) Confirmatory screens (AID 2061316); further: nearly all actives have a fitted effect of over 65% in size; further: potency means the concentration at half of the fitted maximal effect
[5] = biological target: Retinaldehyde dehydrogenase 3 (Homo sapiens) (UniProt P47895); assay: qHTS for Inhibitors of the Aldehyde Dehydrogenase Family (ALDH1A3) Confirmatory screens (AID 2061311); further: nearly all actives have a fitted effect of over 60% in size; further: potency means the concentration at half of the fitted maximal effect
[6] = biological target: Retinal dehydrogenase 2 (Homo sapiens) (UniProt O94788); assay: qHTS for Inhibitors of the Aldehyde Dehydrogenase Family (ALDH1A2) Confirmation screens (AID 2061314); further: nearly all actives have a fitted effect of over 65% in size; further: potency means the concentration at half of the fitted maximal effect

Compound | Potency [1] | Potency [2] | Potency [3] | Potency [4] | Potency [5] | Potency [6]
O=C(Nc1ccc2c(c1)OCO2)Nc1nnc(-c2ccncc2)s1 | inactive | inactive | inactive | inactive | – | –
O=C(Nc1ccc([S+](=O)([O-])Nc2nccs2)cc1)c1ccccn1 | inactive | inactive | inactive | inactive | – | –
Cc1ccc(-n2nc(C)c3c(C(=O)Nc4ccc(Br)c(C)c4)cc(C)nc32)cc1 | inactive | – | – | – | inactive | inactive
CC(C)c1ccc(S(=O)(=O)c2cnc(SCC(=O)Nc3ccc4c(c3)OCCO4)[nH]c2=O)cc1 | inactive | – | inactive | – | inactive | 10.1 µM (active)
COc1ccc(N2CCN(C(=S)Nc3cc(C)ccn3)CC2)cc1 | 10.1 µM (active) | – | – | 3.18 µM (active) | 22.5 µM (active) | 12.7 µM (active)
O=C(Nc1cccc(C(F)(F)F)c1)c1cc(-c2ccc(Cl)cc2)on1 | inactive | – | – | – | inactive | inactive
O=C(Nc1ccc(N2CCOCC2)c(F)c1)Nc1nnc(-c2ccncc2)s1 | inactive | inactive | inactive | – | – | –
CCN(CC)c1nc2ccccc2nc1C(=O)Nc1ccc(C(C)=O)cc1 | inactive | – | – | inactive | inactive | inactive
Cc1cccc(-c2ccc(C=O)cc2)c1 | 12.6 µM (active) | – | – | 9.37 µM (active) | 0.047 µM (active) | 39.8 µM (active)
Cc1ccsc1CN(C)c1ncnc2ccc(-c3ccoc3C)cc12 | inactive | – | inactive | – | – | 11.3 µM (active)
O=C1c2ccccc2NC(c2ccc(-c3cccs3)o2)N1O (stereo not given) | 11.2 µM (active) | – | inactive | 6.34 µM (active) | – | 7.98 µM (active)
O=C(OCC#CCSc1nnc(-c2cccc3ccccc23)o1)c1ccco1 | 6.34 µM (active) | – | inactive | 6.34 µM (active) | – | –
O=C(NCCN1CCN(c2ccccc2)CC1)Nc1cccc(Br)c1 | inactive | – | – | – | – | inactive
COc1ccc(N2CCN(S(=O)(=O)c3ccc4c(c3)CC(=O)N4)CC2)cc1 | inactive | – | inactive | 5.17 µM (active) | inactive | –
O=C(CCC#CCSc1nnc(-c2cccc3ccccc23)o1)c1ccccc1 | 20.1 µM (active) | – | inactive | – | – | –
O=C(NC1CC(=O)N(c2ccccc2)C1)c1ccc(S(=O)(=O)N2CCOCC2)cc1 (stereo not given) | inactive | – | – | – | – | inactive
O=C(Nc1cccc(-c2ccc(N3CCOCC3)nn2)c1)Nc1cccc(C(F)(F)F)c1 | inactive | – | – | inactive | inactive | –
O=S1(=O)N=C(Sc2ccc3c(c2)OCCO3)c2ccccc21 | inactive | – | inactive | – | – | –
CCN(CC)c1ccc(NC(=O)Nc2ccc(C(C)=O)cc2)cc1 | inactive | – | inactive | – | – | inactive

Compound | Potency [1] | Potency [2] | Potency [3] | Potency [4] | Potency [5] | Potency [6]
CC(C)N1CCc2c(sc(NC(=O)C3CC3)c2-c2nc3ccccc3s2)C1 | inactive | – | inactive | 7.98 µM (active) | – | 5.65 µM (active)
Oc1ccc(Nc2nc(-c3ccncc3)nc3ccccc23)cc1F | inactive | – | inactive | – | – | –
O=C1Nc2ccccc2/C1=C\c1ccc(O)c(Cl)c1 | 10.1 µM (active) | – | inactive | – | – | 10.1 µM (active)
COc1ccc(C2=Nn3c(nnc3-c3ccccc3OC)SC2)c(OC)c1 | inactive | – | inactive | 14.2 µM (active) | inactive | –
COc1ccc(S(=O)(=O)N2C[C@@H](Oc3ccccc3)C[C@@H]2C(=O)N2CCOCC2)cc1 | inactive | – | – | – | – | inactive
O=C(Nc1cccnc1)c1ccco1 | 12.7 µM (active) | – | inactive | 6.34 µM (active) | – | –
COC(=O)c1ccc(NC(=O)CN2CCN(c3ccc(Cl)cc3)CC2)cc1 | 18.2 µM (active) | – | – | – | – | 18.2 µM (active)
CC(=O)Nc1sc2c(c1-c1nc3ccccc3s1)CNCC2 | 20.1 µM (active) | – | inactive | 8.96 µM (active) | – | –
N#Cc1c(-c2cccc(Br)c2)no[n+]1[O-] | inactive | – | inactive | 12.7 µM (active) | – | 3.57 µM (active)
CC(=O)c1ccc(NC(=O)c2cc(-c3ccc(C)s3)nc3ccccc23)cc1 | inactive | – | – | – | – | inactive
COc1ccc(-n2cc(C(=O)Nc3cc(F)ccc3F)c3ccccc3c2=O)cc1 | inactive | – | – | 11.5 µM (active) | – | inactive
Brc1ccc(-c2ccc(C3Nc4cccc5cccc(c45)N3)o2)cc1 | 0.896 µM (active) | – | – | 10.1 µM (active) | 7.12 µM (active) | –
[O-][n+]1onc(-c2ccccc2)c1CO | inactive | – | inactive | – | – | inactive
COc1ccc(NC(=O)CN(C)S(=O)(=O)c2ccc(C(=O)N3CCOCC3)s2)cc1 | inactive | – | – | – | – | inactive
COc1ccc(C2Nc3ccccc3C(=O)N2Cc2ccco2)cc1COc1ccccc1 (stereo not given) | inactive | – | inactive | – | inactive | –
COc1cc(O)c(C(CC(=O)N2CCN(c3ccc(F)cc3)CC2)c2ccc3c(c2)OCO3)c(OC)c1 (stereo not given) | 17.8 µM (active) | – | inactive | – | 12.7 µM (active) | –
COc1ccc(-c2ccc(CNc3ccc4[nH]c(=O)[nH]c4c3)o2)cc1Cl | 1.82 µM (active) | – | – | 7.26 µM (active) | – | –
O=C([C@@H]1C[C@H](Oc2ccccc2)CN1S(=O)(=O)c1cccc(F)c1)N1CCOCC1 | inactive | – | – | – | – | inactive
CC(C)N1CCc2c(sc(NC(=O)Cc3ccccc3)c2-c2nc3ccccc3s2)C1 | inactive | – | inactive | inactive | inactive | –
